# Results as given in PubChem BioAssay AID1209 (Sanford-Burnham Center for Chemical Genomics, 2008).
# Among all 190,000 compounds or so, about 810 (0.43%) were called active. This is one part of a sample in which actives are shown more often than they occur. Cut-off read from the data, not from the text of the source: active = inhibition above about 50%; inactive = the rest.
# Molecular target: Mannose-6-phosphate isomerase (Homo sapiens) (UniProt P34949)
# Assay: MPI enzyme activity inhibition – biochemical, fluorescence intensity, coupled assay, primary screen (AID 1209);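 note: plate controls were DMSO vehicle for no effect and wells lacking substrate for full effect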
# Conditions: purified PMI enzyme, at 20 µM, active compounds read high
# Sequence of Mannose-6-phosphate isomerase (Homo sapiens) (P34949 whole entry, looked up): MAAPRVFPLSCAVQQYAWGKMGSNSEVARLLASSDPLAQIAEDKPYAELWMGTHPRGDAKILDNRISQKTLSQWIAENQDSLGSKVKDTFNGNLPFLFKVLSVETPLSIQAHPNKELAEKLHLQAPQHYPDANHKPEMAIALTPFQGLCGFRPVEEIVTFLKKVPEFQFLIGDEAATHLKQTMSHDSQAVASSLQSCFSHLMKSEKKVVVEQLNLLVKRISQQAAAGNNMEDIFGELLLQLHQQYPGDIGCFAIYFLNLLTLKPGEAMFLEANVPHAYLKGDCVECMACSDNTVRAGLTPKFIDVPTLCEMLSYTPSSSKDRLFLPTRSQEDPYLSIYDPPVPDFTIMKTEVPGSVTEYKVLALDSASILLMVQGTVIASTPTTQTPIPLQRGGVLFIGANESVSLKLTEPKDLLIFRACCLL
row,SMILES,inhibition
1,CC(=O)C1=C(c2ccccc2)NC(=S)NC1c1ccc(O)c(O)c1 (stereo unspecified),44.9% (inactive)
2,CCc1nnc(NC(=O)CSc2nnc(CNc3ccc(Cl)cc3)o2)s1,9.1% (inactive)
3,O=C(N/N=C/C(c1ccccc1)c1ccccc1)c1ccccc1F,-8.5% (inactive)
4,COc1ccc(OCCCNCCc2ccccc2)cc1,-2.5% (inactive)
5,NC(=O)NC(=O)CC1S/C(=N/N=C2\CSC(=O)N2)NC1=O (stereo unspecified),48.8% (inactive)
6,O=C(NNC(=S)Nc1ccccc1)c1cccs1,-13.9% (inactive)
7,CC(=O)Oc1ccc2c(=O)c(-c3ccccc3)coc2c1,-0.1% (inactive)
8,O=C(NCCc1ccccc1)C1CCN(S(=O)(=O)N2CCC3(CC2)OCCO3)CC1,17.1% (inactive)
9,COc1ccc(NC(=O)c2ccc3nc[nH]c3c2)c(OC)c1,8.4% (inactive)
10,NCCCNC(=O)c1ccc(/C=N/O)nc1,0.9% (inactive)
11,CN(C)C(=O)COc1ccc(Br)cc1,8.1% (inactive)
12,O=S(=O)(Nc1cccnc1)c1ccc(Cl)c(C(F)(F)F)c1,6% (inactive)
13,COc1ccc(C(=O)C[N+]2(C)CCOCC2)cc1,81.3% (active)
14,Cc1ccc(CNC(=O)Cc2csc(Nc3nc(=S)[nH]c4ccccc34)n2)cc1,-1.8% (inactive)
15,CCN(CC)CCCn1c(C)cc2c(c1=O)C(c1cc(OC)c(OC)cc1OC)C(C#N)=C(N)O2 (stereo unspecified),-0.8% (inactive)
16,Cc1ccc(/C=C2\SC(=S)N(Cc3ccccc3)C2=O)o1,18.3% (inactive)
17,c1cc2c3c(cccc3c1)C(N1CCCCC1)=N2,33.9% (inactive)
18,C=C(C)CNC(=S)Nc1cccc2cnccc12,14.2% (inactive)
19,C=CCn1c(COc2ccc3c(c2)CCCC3)nnc1SCC(=O)Nc1cccc(SC)c1,15% (inactive)
20,COC(=O)C1=C(C)NC(C)=C(C(=O)OC)C1c1ccccc1[N+](=O)[O-],83.1% (active)
21,N#CCCN1CCN(C(=S)c2ccc(-c3ccc(Cl)cc3)o2)CC1,25.7% (inactive)

row,SMILES,inhibition
1,COc1ccc(S(=O)(=O)NCCSCc2ccco2)cc1,8.5% (inactive)
2,C/C(CC1CC(C)OC1=O)=N\NC(N)=S (stereo unspecified),17.6% (inactive)
3,CC(=O)Nc1c(O)nc(SCC(=O)Nc2sc3c(c2C#N)CCCCCC3)[nH]c1=O,1.2% (inactive)
4,COc1ccc(NS(=O)(=O)c2cc(NC(=O)c3ccc(F)cc3)ccc2OC)cc1,14.1% (inactive)
5,Cc1cccc(C)c1NC(=O)C1(N(Cc2ccco2)C(=O)Cn2nnnc2N)CCCCC1,4.1% (inactive)
6,O=C1CCC([N+](=O)[O-])C(c2cccc3ccccc23)N1 (stereo unspecified),101% (active)
7,CCOC(=O)c1sc(NC(=O)c2ccc(Br)o2)cc1C,11.7% (inactive)
8,C/C(=N\N=C(N)N)c1cccc(Cl)c1,11.7% (inactive)
9,CCN(CC)C(=S)SSC(=S)N(CC)CC,-2.4% (inactive)
10,Cn1cnnc1SCC(=O)Nc1ccccc1F,-2% (inactive)
11,Cn1c(-c2ccco2)n[nH]c1=S,-5% (inactive)
12,O=c1cc(O)c2sc(Nc3cccc(C(F)(F)F)c3)nc2[nH]1,52.4% (active)
13,C=CCNC(=S)Nc1ccc(Cl)c(S(=O)(=O)N2CCOCC2)c1,-6.8% (inactive)
14,CCOC(=O)C1CCN(CCC(=O)Nc2ccc(Cl)cc2)CC1,7.1% (inactive)
15,COc1ccccc1NS(=O)(=O)c1cc(NC(=O)Nc2ccc(Cl)cc2Cl)ccc1N1CCCCC1,2% (inactive)
16,Cc1nn(Cc2cccc(C(=O)N3N=C(C(F)F)CC3(O)C(F)F)c2)c(C)c1[N+](=O)[O-] (stereo unspecified),-1.8% (inactive)
17,CCOC(=O)c1cnc2ccccc2c1NCCO,-1.9% (inactive)
18,COc1ccc(Nc2nc(N)nc(CSC(=S)N3CCOCC3)n2)cc1,-8.7% (inactive)
19,Cc1ccc(NC(=O)COC(=O)c2ccc3c(c2)C(=O)N(CCc2ccccc2)C3=O)c(C)c1,4.6% (inactive)
20,Oc1c(C(c2ccccc2Cl)N2CCCC2)ccc2cccnc12 (stereo unspecified),32.1% (inactive)
21,Nn1c(COc2ccc(Cl)cc2)n[nH]c1=S,12% (inactive)

row,SMILES,inhibition
1,COc1ccc(C(=O)Nc2nc3c(s2)Cc2cc(OC)ccc2-3)cc1,-2.4% (inactive)
2,O=c1sc2ccccc2c(=O)n1Cc1ccccc1F,89.5% (active)
3,Cc1ccc(Nc2c(F)c(F)c(F)c(F)c2C(=O)O)cc1,-24% (inactive)
4,Cc1cccc(OCC(=O)N/N=C\c2cn(C)c3ccccc23)c1,5.4% (inactive)
5,CC1=NOC(=O)/C1=C\c1ccc(-c2ccc(Cl)c(C(=O)O)c2)o1,66.6% (active)
6,CNc1nc2[nH]c(=O)c3c(c2s1)OC(N)=C(C#N)C3c1cccc(F)c1 (stereo unspecified),39.7% (inactive)
7,O=S(=O)(c1ccc(Br)s1)N1CCC(Cc2ccccc2)CC1,1.1% (inactive)
8,Cc1cnn(C(=O)c2oc3ccccc3c2C)c1,-1.3% (inactive)
9,CN(Cc1ccncn1)C(=O)CC1C(=O)NCCN1Cc1cccc(Oc2ccccc2)c1 (stereo unspecified),4.2% (inactive)
10,CCOC(=O)c1c(C)oc2c1c(CN1CCN(C(=O)OCC)CC1)c(O)c1ccccc12,25.1% (inactive)
11,CCCCCc1nc2sc3c(c2c(=O)n1N)CCC3,-5.8% (inactive)
12,Cc1ccc(N2C(=O)[C@@H]3[C@H](C2=O)C2c4ccccc4C=CN2[C@@H]3C(=O)c2ccco2)c(C)c1 (stereo partly specified),-31.4% (inactive)
13,CCC(=O)OCCNc1cc(SCCC(=O)OC)c2nonc2c1[N+](=O)[O-],79.5% (active)
14,CCCC(=O)OCCNc1cc(SCCC(=O)OC)c2nonc2c1[N+](=O)[O-],81.2% (active)
15,O=C(Nc1cccc(S(=O)(=O)Nc2ccccc2F)c1)c1ccc2ccccc2n1,70.4% (active)
16,O=c1nc(Nc2ccc(OCc3ccccc3)cc2)sc2ncccc12,3% (inactive)
17,CCOC(=O)C1=C(C)N(C)C(=O)NC1c1c(C)nn(-c2ccccc2)c1C (stereo unspecified),-0.2% (inactive)
18,Cc1ccc(C(=O)Nc2ccc(SC(F)F)cc2)s1,-11.4% (inactive)
19,CCN(CC)S(=O)(=O)c1ccc(N2CCOCC2)c(NC(=O)c2cc(-c3ccccn3)nc3ccccc23)c1,15.6% (inactive)
